# Screen size: about 150,000 compounds; about 540 (0.36%) showed an effect of 50% or more. The entries come from a sample that favours strong results as a whole.
# Tested on: Plasmodium falciparum
# Test: Primary screen in NF54 nanoGlo assay, in single point, at 2uM, 72h; a lower Z score goes with more inhibition
# Assay type: functional, Erythrocyte
# Settings: timepoint 72 hour
Compound,% Inhibition [%],Z score
CN1CCC(N2CCC(CN(CCCn3cccn3)Cc3ccncc3)CC2)CC1,-6,0.97
Clc1ccc2[nH]c3c(c2c1)CCCC3NC1CCN(C2CCOC2)CC1 (stereo not given),83,-16.55
Cc1ccc2[nH]c3c(c2c1)CCCC3NC1CC2CCC1O2 (stereo not given),-7,1.25
Cn1ncc(C(F)(F)F)c1CN[C@H]1CCCc2c1[nH]c1ccc(Cl)cc21,-15,2.6
CN1CCC[C@@H](CNc2ccnc3ccncc23)[C@@H]1c1ccnn1C,10,-1.79
COCCN1CCC(Nc2ncnc3c(C)cccc23)CC1,4,-0.91
COCCCN1CCC(Nc2ncnc3cc(C)c(C)cc23)CC1,96,-16.62
COCCN1CCC(Nc2nccnc2NC2CCN(CCOC)CC2)CC1,1,-0.15
COc1ccc(Nc2ncc(CN(C)CCn3ccnc3)s2)cc1,1,-0.26
COCCN1CC[C@H](CNC2CCN(c3ncc4ccc(F)cc4n3)CC2)C1,58,-10.01
CCc1cc(NC2CCN(CC(F)F)CC2)nc(-c2ccncc2)n1,4,-0.75
CCc1cc(Nc2ccc(N3CCOCC3)nc2)nc(-c2ccncc2)n1,56,-9.65
CN1CCC(N2CCN(Cc3c(Cl)ccc(O)c3Cl)CC2)CC1,-11,1.6
NCCc1cccc(CN2CCC[C@H](CN3CCCCC3)C2)c1,3,-0.52
O=C(NCc1ccc(N2CCNCC2)c(F)c1)c1ccc(-c2noc(C(F)(F)F)n2)cc1,67,-11.53
O[C@H]1CCN(Cc2cccc(NCc3cn4ccnc4s3)c2)C1,52,-7.83
OC1CCN(Cc2cccc(NCc3cccc(OCCn4ccnc4)c3)c2)CC1,-3,0.55
CCNc1cc(C)nc(NCCNC(=O)c2cc(-n3cccn3)nc(C)n2)n1,-1,0.15
CCNc1nc(C)cc(Nc2ccc(NC(=O)Nc3ccc(F)cc3F)cc2)n1,96,-20.77
CCNc1cc(C)nc(NCCNC(=O)Nc2cc(F)cc(F)c2)n1,79,-17.07
NS(=O)(=O)Cc1cccc(NC(=O)c2cc(F)cc3c(=O)c4cccc(F)c4[nH]c23)c1,-8,1.68
CN(C)Cc1ccccc1NC(=O)c1cccc2c(=O)c3ccccc3[nH]c12,-2,0.38
COc1cc2nc(NCC3(N4CCN(C)CC4)CCCC3)cc(C)c2cc1OC,55,-8.35
COc1cc2nc(N3CCC(CN4CCN(C)CC4)CC3)cc(C)c2cc1OC,-2,0.44
CC(C)CCOc1ccc2[nH]c(-c3cc(N4CCC[C@@H]4CS(C)(=O)=O)ccn3)cc2c1,97,-20.97
CCOc1cc2nccc(N3C[C@H]4CN(C)C[C@H]4C3)c2cc1OCC,99,-21.22
O=C1c2cccc3cccc(c23)C(=O)N1CCc1nc2ccccc2s1,-1,0.09
COCC(O)CN1CCC(NC2CCCNc3ccccc32)CC1 (stereo not given),-7,1.28

Compound,% Inhibition [%],Z score
O=C(c1cc(-c2ccccc2)[nH]n1)N1CCC(c2nc3cc(C(F)(F)F)ccc3s2)CC1,3,-0.4
CCN1CCC[C@H](Nc2cccc(-n3ccnc3)n2)C1,46,-6.91
O[C@H]1CCN(Cc2ccccc2CNc2cccc(-n3ccnc3)n2)C1,94,-14.28
O[C@@H]1CCCCC[C@H]1Nc1cccc(-n2ccnc2)n1,-11,1.62
CCn1nc(C(C)C)cc1C(=O)Nc1ccc(CC(=O)NC2CC2)cc1,3,-0.75
Cc1cc(=O)[nH]c(-n2nc(C)cc2NC(=O)[C@H](C)n2nc3c(cc2=O)CCC3)n1,-7,1.4
Cc1cc(=O)[nH]c(-n2nc(C)cc2NC(=O)C(=O)N2CCC[C@H](C)C2)n1,4,-0.54
COC(=O)c1cn(CCNc2ccnc3cc(Cl)ccc23)cc2c(O)nnc1-2,97,-19.19
Nc1cc(N2CCC(N3CCc4ccccc4C3)CC2)nc(N2CCOCC2)n1,5,-0.91
Nc1cc(N2CCC(c3nc4cc(F)ccc4[nH]3)CC2)nc(N2CCOCC2)n1,52,-10.32
Cc1cc(NC[C@H](O)COc2ccc(F)cc2)nc2ccccc12,68,-11.87
Cn1nnc(C(=O)N2CCCCC23CCCCCC3)n1,64,-13.81
CCN1C[C@H](Nc2nc(C)nc3sccc23)[C@@H](OC)C1,99,-21.25
COc1ccc(C(O)CNC2CCc3ccc(F)cc32)cc1 (stereo not given),0,0.04
CN(C)C1CCN(CCN[C@H]2CCc3ccc(F)cc32)CC1,87,-15.32
Cc1cnccc1NCCNc1nc(C(C)(C)C)nc2c1cnn2C,20,-3.05
Cc1cc(=O)n(CCN2CCN(C(=O)c3ccc[nH]3)CC2)c(=O)[nH]1,-9,1.92
COc1ccc2cc(-c3cc(N)ccn3)[nH]c2c1,54,-11.7
NC(=O)[C@H]1CCCN(CCCNc2cc(C(F)(F)F)nc(N3CCCC3)n2)C1,-5,0.88
COc1ccc2c(C)cc(NCCCN3CCC[C@H](C(N)=O)C3)nc2c1,57,-8.7
Cc1cc(NCCCN2CCC(C(=O)O)CC2)nc2ccccc12,-15,2.33
c1ccc(CN2CCC(CCNC[C@@H]3CCCN4CCCC[C@H]34)CC2)cc1,57,-10.03
CN1CCN(CC[C@H]2CCCCN2Cc2cnn(-c3ccc(F)cc3)c2)CC1,3,-0.51
c1ccc2c(CNCCC3CCN(c4ccncc4)CC3)csc2c1,80,-17.16
CCN1CCN(c2ccccc2CNCCC2CCN(C)CC2)CC1,27,-4.06
Fc1ccc(-n2cc(CNCCC3CCN(c4ccncc4)CC3)cn2)cc1,91,-15.93
Fc1ccc2c(CCNCc3cnn(-c4ccccc4)c3)c[nH]c2c1,-3,0.71
